# In the library only some 19% were active in any assay of this set; here they are far more common.
# MCF10A rerep: induces DNA re-replication in MCF 10a normal breast cells; MCF 10A DNA re-replication, Hoechst nuclear intensity, 48 h; Potency, µM (series often up to 46.1 µM), actives largely listed as activators; 2.9% of 350,000 active; also: nearly all actives have a fitted effect of over 50% in size
# TDP1 cell noCPT: qHTS for Inhibitors of human tyrosyl-DNA phosphodiesterase 1 (TDP1): qHTS in cells in absence of CPT. 15% of 420,000 active. AID 686978, 2013. Potency, µM (series often up to 46.2 µM), most hits filed as inhibitors. DT40 Tdp1-/- hTDP1 cells, no CPT, ATP luminescence, 48 h; also: nearly all actives have a fitted effect of over 55% in size
#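 No-CPT arm: Tdp1-/-;hTDP1 DT40 cells (400/well) plus compounds, incubated ≥48 hr at 37 °C. Readout CellTiter-Glo luminescence.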
# IL-1B inflam inh: blocks inflammasome-driven IL-1 beta release; THP-1 LPS/ATP IL-1B secretion, AlphaLISA, 16 h; active compounds read low; activity change, % at 57.5 µM; 4.7% of 360,000 active; in the data active = activity change below about -50%; inconclusive = mostly about -30% to -49%
#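 Secreted IL-1B measured by AlphaLISA bead assay after 16 h compound exposure of THP-1 cells; compounds (final up to 57.5 uM) added 1 h before LPS (250 ng/mL) and ATP (1.25 mM) stimulation; lower signal means less secretion.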
# TDP1 cell CPT: growth inhibition of DT40 Tdp1-/-;hTDP1 cells with camptothecin (screen for TDP1 inhibitors); Potency, µM (highest dose often 46.2 µM), actives largely listed as inhibitors; chicken DT40 Tdp1-/-;hTDP1 cells + 20 nM CPT, ATP luminescence, 48 h; 12% of 420,000 active; also: nearly all actives have a fitted effect of over 55% in size
#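 Chicken DT40 Tdp1-/- cells complemented with human TDP1, 400 cells/well, exposed to compounds plus 20 nM camptothecin for at least 48 h at 37 C; viability read as ATP content by CellTiter-Glo luminescence.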
# SW480 rerep: DNA re-replication induction in SW480 cells. SW480 DNA re-replication, Hoechst DNA content imaging, 48 h. Potency, µM (doses to about 46.1 µM), actives largely listed as activators. 1.8% of 340,000 active; also: nearly all actives have a fitted effect of over 55% in size
#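 DNA re-replication was detected as more nuclei of elevated Hoechst intensity after 48 hr exposure to compound (23 nL pinned per well of 250 cells).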
# BCR signal inh: chronic active BCR signaling inhibition | ABC-DLBCL IkBa-CBG/CBR reporter, luminescence ratio, 4 h | Potency, µM (top dose mostly 46.1 µM), most hits filed as inhibitors | 0.05% of 340,000 active | AID 493014; active = well fitted inhibition curve with a large enough effect in the signal ratio, with a control signal flat, not every such curve was filed as active; inconclusive = small, poorly fitted or top-dose-only effect, or effect the other way, or a change in a side signal; the % refers to the signal ratio
#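 Concentration-response series (up to 46 uM) were applied to TMD8 dual-reporter cells for 4 h at 37C with doxycycline. Green/red ratio, after filter-overlap correction, defined %Activity; red signal alone was normalised to basal cells and zero luminescence.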
# A number is an active result; i = inactive; ? = inconclusive; nt = no result shown; [ ] = another dose, or the depositor's remark. Unless noted, calls follow the shape of the dose curve; as a rule, active = well fitted curve in the direction sought with a large enough effect; inconclusive = small, poorly fitted or top-dose-only effect, or another doubt; inactive = no such curve, though single readings can be large; an effect the other way counts as inactive or inconclusive.
SMILES,MCF10A rerep,TDP1 cell noCPT,IL-1B inflam inh,TDP1 cell CPT,SW480 rerep,BCR signal inh
COc1cc(/C=C/C(=O)c2ccc(O)cc2)ccc1OCC#N,?,10.3µM,?,8.2µM,nt,?
Cc1ccc(/C=C/C(=O)c2ccc(C)cc2)cc1,i,?,?,i,?,i
COc1ccc(CCNC(=S)Nc2cccc3ccccc23)cc1,?,16µM,i,?,i,?
CC(C)c1ccc(NC(=O)c2cccc3c2C(=O)N(C2CCCCC2)C3)cc1,nt,i,nt,i,nt,nt
COc1ccccc1C(=O)Nc1ccccc1C(=O)OCc1cc(=O)n2ccsc2n1,nt,i,nt,i,nt,nt
Cc1ccc(Nc2c3c(nc4nncn24)CCC3)cc1C,nt,16µM,nt,?,nt,nt
COc1ccc(NC(=O)C2CC(=O)N(c3ccccc3F)C2)cc1S(=O)(=O)N1CCCCC1 (configuration not stated),nt,?,i,i,nt,nt
CN(C)CCNc1ccc(CO)c2sc3ccc(O)cc3c(=O)c12,i,0.15µM,-100,0.026µM,i,nt
Cn1c(=O)c2c(nc(SCc3cccnc3)n2Cc2ccc(F)cc2)n(C)c1=O,i,23.1µM,i,20.6µM,i,i
CN(CCNC(=O)c1cc2c(=O)n(C)c3ccccc3c2n1C)Cc1ccccc1,21µM,?,?,?,i,?
O=C(Cc1cccc2ccccc12)N/N=C/c1ccc2cccc(O)c2n1,?,15µM,i,?,i,i
COc1ccccc1NC(=O)NC(=O)c1ccccc1,i,?,i,i,i,?
COc1ccccc1CN(C)C(=O)COC(=O)c1cc(C)oc1C,i,?,i,i,i,i
CN(Cc1ccccc1)C(=O)c1ccc(CSc2nc3cccnc3n2Cc2ccccc2)cc1,nt,?,nt,12µM,nt,nt
O=C(NCc1nnnn1-c1ccc(F)cc1)c1ccc([N+](=O)[O-])o1,?,?,-96.9,?,?,?
CCCCCCn1c(-c2cccs2)n[nH]c1=S,i,i,i,i,i,i
Cc1ccc(Cn2c(=N)c(C(=O)NCc3ccco3)cc3c(=O)n4ccccc4nc32)cc1,11.2µM,11.2µM,i,11.2µM,3.55µM,?
Cc1cc2c(cc1S(=O)(=O)NCc1ccccc1Cl)OCC(=O)N2,nt,i,nt,?,nt,nt
CC(=O)N1CCN(c2cc(-c3ccccc3)nc3cc(-c4cccc(Cl)c4)nn23)CC1,nt,10.3µM,i,20.6µM,nt,nt
COc1ccc(CN(C(=O)c2snc(C(N)=O)c2N)C(CC(C)C)C(=O)NC2CCCCC2)cc1 (configuration not stated),i,?,-71,?,i,i
CCCCCC(O)(c1ccccc1)C(CN1CCOCC1)c1ccccc1 (configuration not stated),?,?,i,?,?,i
COc1ccc2cc(C#N)c(N3CCN(Cc4nnnn4CCC(C)C)CC3)nc2c1,i,18µM,?,21µM,i,i
CC(=O)Nc1ccc(N2C(=O)CSC2c2cccc(Br)c2)cc1 (configuration not stated),i,i,i,i,i,i
CCOC(=O)N1CCC(N2C(=O)c3ccc(C(=O)Nc4cccc(OC)c4)cc3C2=O)CC1,i,?,i,?,i,i
O=C1Nc2ccccc2-n2nnnc2C1N1CCN(CCN2CCOCC2)CC1 (configuration not stated),nt,i,i,i,nt,nt
SMILES,MCF10A rerep,TDP1 cell noCPT,IL-1B inflam inh,TDP1 cell CPT,SW480 rerep,BCR signal inh
CCN(CC)CCN(C(=O)c1ccc2c(c1)CCCC2)c1nc2ccc(OC)cc2s1,?,?,i,18µM,i,i
COc1cccc(NC(=S)NC2CC(C)CC(C)(C)C2)c1 (configuration not stated),nt,23.1µM,i,20.6µM,nt,nt
COc1ccccc1NC(=O)C1=C(C)Nc2nc(SCc3ccccc3)nn2C1c1cccs1 (configuration not stated),nt,15µM,nt,i,nt,nt
CCc1nc2ccc(C(=O)N(C)Cc3ccco3)cn2c1N(CC)C(=O)NCCc1ccccc1,nt,?,i,i,nt,nt
Cc1ccc(-c2c(C(=O)NCCc3ccccc3)oc(=O)c3ccccc23)cc1,nt,?,nt,15µM,nt,nt
COc1ccc(C2c3c(oc4cc(C)cc(C)c4c3=O)C(=O)N2Cc2ccco2)cc1OC (configuration not stated),nt,i,nt,i,nt,nt
O=C(Nc1cccc2ccccc12)c1csc([C@@H]2C[C@H](O)[C@@H](CO)O2)n1,nt,i,i,i,nt,nt
CN(C)Cc1ccccc1-c1cc(NCc2ccccc2)ncn1,nt,i,nt,i,nt,nt
CCc1nc2cc(C(=O)N(C)C3CCOC3)cc(NC(=O)c3ccccc3OC)c2n1C (configuration not stated),nt,i,nt,i[9.04 µM],nt,nt
COc1ccc(CN(C)C(=O)CSc2nnc(C3CC3)n2C2CC2)cc1,i,i,i,i,i,i
CCN(CC(=O)Nc1ccc(NC(C)=O)cc1)C(=O)c1ccc(Sc2nncn2C)c([N+](=O)[O-])c1,nt,i,i,i,nt,nt
O=S(=O)(N/N=C\c1ccc2c(c1)OCO2)c1ccc(F)cc1,i,i,i,i,i,i
CCSc1nnc(NC(=O)c2cccc(S(=O)(=O)N(C)c3ccc(C)cc3)c2)s1,?,?,i,i,18.4µM,?
CCOc1cc(/C=N/O)ccc1OCc1ccc(C)cc1,i,23µM,i,?,?,?
COCCOC(=O)C1=C(C)N=C2SCCC(=O)N2C1c1ccc(OCc2ccccc2)c(OC)c1 (configuration not stated),nt,i,nt,i,nt,nt
O=C(NCC(c1ccc2c(c1)OCO2)N1CCOCC1)C(=O)Nc1ccc(Cl)cc1 (configuration not stated),nt,i,nt,?,nt,?
CCCN1C2CCCC1CC(NC(=O)c1ccccc1OC)C2 (configuration not stated),i,i,i,i,i,i
COc1ccccc1NC(=O)COc1ccc(/C=N/NC(=O)c2cccnc2)cc1,i,?,i,i,i,i
Nc1nonc1C(=O)NCCNCc1cc(Br)ccc1OCc1ccccc1F,i,20.6µM,-56.1,20.6µM,i,?
O=C(Cc1c(F)cccc1Cl)NNC(=O)c1ccccc1Cl,i,i,i,i,i,i
CCCCN(CC)CCCn1cnc2c([nH]c3ccc(Cl)cc32)c1=O,nt,20.6µM,nt,20.6µM,nt,nt
O=C1CCC2CN3CCc4c([nH]c5ccccc45)C3CC2C1 (configuration not stated),nt,21µM,i,?,nt,nt
COc1ccc(/C=N/OCC(=O)N=Nc2c(O)[nH]c3ccc(Br)cc23)cc1OC,?,23µM,i,26µM,i,i

# Compound activity as filed in PubChem BioAssay.
